We go through three compounds from ChEMBL document CHEMBL2218924, “A broad activity screen in support of a chemogenomic map for kinase signalling research and drug discovery” (Biochem J, 2013).

A word on the residual activity: it is the signal under treatment as a percentage of the control signal.

The target in test [1] is T1, Serine/threonine-protein kinase 17A (Homo sapiens) (UniProt Q9UEE5).
T1 sequence (whole entry): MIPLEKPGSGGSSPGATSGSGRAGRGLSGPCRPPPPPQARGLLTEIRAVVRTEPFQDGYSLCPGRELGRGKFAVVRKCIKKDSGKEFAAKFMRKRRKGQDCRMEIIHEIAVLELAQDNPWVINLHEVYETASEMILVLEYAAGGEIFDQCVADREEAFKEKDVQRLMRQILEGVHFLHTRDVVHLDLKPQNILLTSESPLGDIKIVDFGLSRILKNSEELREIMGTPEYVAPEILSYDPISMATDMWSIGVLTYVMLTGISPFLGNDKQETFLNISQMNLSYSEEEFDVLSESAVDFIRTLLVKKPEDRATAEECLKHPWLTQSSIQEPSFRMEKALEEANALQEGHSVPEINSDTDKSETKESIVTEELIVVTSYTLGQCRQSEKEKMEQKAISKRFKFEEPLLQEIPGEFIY
The note with it: at 10 µM.

Test [2] concerns the target T2, Dual specificity tyrosine-phosphorylation-regulated kinase 2 (Homo sapiens) (UniProt Q92630).
T2 sequence (whole entry): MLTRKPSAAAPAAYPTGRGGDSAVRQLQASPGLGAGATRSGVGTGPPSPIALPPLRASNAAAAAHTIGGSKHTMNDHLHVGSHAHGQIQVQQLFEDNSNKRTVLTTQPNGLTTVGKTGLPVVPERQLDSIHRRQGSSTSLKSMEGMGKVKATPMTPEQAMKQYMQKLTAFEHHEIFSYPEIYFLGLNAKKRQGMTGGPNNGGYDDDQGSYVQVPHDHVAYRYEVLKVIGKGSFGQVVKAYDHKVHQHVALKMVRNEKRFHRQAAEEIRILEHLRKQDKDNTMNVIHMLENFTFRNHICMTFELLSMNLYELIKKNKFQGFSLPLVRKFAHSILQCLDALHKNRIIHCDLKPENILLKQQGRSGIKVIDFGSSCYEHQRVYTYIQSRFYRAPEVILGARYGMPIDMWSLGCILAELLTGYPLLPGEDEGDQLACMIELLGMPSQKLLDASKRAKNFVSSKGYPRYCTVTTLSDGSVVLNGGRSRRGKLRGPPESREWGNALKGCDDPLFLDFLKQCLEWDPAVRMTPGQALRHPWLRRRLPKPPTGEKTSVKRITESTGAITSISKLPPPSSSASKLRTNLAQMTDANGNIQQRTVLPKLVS
The note with it: at 1 µM.

Test [3] concerns the target T2, Dual specificity tyrosine-phosphorylation-regulated kinase 2 (Homo sapiens). The note with it: at 10 µM.
Test [4] concerns the target T3, Ephrin type-A receptor 1 (Homo sapiens) (UniProt P21709).
T3 sequence (whole entry): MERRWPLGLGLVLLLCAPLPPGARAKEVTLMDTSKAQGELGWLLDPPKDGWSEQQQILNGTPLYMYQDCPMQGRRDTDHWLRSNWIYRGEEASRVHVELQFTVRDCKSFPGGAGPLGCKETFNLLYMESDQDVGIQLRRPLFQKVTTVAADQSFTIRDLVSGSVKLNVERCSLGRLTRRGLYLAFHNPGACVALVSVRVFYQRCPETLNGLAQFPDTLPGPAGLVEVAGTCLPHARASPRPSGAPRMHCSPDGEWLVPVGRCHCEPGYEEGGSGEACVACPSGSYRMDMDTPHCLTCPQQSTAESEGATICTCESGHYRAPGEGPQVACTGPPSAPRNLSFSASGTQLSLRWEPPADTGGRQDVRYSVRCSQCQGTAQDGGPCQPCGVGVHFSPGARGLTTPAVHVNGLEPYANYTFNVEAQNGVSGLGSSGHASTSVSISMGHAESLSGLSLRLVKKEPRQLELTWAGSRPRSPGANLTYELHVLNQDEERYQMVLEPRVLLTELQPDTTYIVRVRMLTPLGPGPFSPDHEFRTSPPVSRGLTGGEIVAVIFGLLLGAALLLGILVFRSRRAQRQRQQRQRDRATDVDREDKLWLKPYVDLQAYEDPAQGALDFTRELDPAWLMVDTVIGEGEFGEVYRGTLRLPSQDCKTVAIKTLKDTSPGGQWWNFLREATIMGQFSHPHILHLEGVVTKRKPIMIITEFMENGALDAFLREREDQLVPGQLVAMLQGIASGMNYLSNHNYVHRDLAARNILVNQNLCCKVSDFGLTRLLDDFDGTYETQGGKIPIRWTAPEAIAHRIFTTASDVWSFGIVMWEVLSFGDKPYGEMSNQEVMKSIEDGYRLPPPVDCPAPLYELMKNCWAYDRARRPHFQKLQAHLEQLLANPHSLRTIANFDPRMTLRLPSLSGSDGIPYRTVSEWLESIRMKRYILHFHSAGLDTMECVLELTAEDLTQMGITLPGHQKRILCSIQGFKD
The following applies: at 1 µM.

Test [5] deals with T3, Ephrin type-A receptor 1 (Homo sapiens). The note with it: at 10 µM.
In test [6] the target is T4, Ephrin type-A receptor 3 (Homo sapiens) (UniProt P29320).
T4 sequence (whole entry): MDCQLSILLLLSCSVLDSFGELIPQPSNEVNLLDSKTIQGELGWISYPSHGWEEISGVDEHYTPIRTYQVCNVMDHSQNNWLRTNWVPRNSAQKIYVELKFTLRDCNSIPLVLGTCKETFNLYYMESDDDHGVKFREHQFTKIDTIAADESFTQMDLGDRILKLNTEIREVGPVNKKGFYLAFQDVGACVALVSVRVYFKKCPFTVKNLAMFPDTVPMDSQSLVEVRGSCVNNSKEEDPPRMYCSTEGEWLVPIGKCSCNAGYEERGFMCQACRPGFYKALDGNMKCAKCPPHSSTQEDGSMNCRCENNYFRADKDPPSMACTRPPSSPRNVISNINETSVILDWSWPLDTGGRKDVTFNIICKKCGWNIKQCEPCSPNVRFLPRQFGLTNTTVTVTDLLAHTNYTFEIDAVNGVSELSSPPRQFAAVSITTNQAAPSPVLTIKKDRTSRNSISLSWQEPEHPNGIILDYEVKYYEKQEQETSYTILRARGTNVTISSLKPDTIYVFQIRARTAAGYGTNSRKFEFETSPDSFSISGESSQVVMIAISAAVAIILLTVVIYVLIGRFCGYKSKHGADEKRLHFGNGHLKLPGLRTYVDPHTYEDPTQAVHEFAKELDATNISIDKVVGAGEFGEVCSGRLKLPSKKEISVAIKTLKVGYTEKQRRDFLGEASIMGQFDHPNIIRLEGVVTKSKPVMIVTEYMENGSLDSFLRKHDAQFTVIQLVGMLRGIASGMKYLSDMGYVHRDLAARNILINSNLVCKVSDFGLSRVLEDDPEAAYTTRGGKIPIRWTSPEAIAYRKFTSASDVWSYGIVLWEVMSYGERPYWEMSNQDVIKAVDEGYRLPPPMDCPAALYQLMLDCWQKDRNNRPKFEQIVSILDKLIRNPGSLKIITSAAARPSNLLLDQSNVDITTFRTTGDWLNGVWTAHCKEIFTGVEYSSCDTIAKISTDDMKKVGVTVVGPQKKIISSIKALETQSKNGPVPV
The note with it: at 1 µM.

The target of test [7] is T4, Ephrin type-A receptor 3 (Homo sapiens). The following applies: at 10 µM.
Test [8] concerns the target Ephrin type-A receptor 7 (Homo sapiens) (UniProt Q15375). The following applies: at 1 µM.
Test [9] shares this target. The following applies: at 10 µM.
In test [10] the target is T5, Ephrin type-A receptor 8 (Homo sapiens) (UniProt P29322).
T5 sequence (whole entry): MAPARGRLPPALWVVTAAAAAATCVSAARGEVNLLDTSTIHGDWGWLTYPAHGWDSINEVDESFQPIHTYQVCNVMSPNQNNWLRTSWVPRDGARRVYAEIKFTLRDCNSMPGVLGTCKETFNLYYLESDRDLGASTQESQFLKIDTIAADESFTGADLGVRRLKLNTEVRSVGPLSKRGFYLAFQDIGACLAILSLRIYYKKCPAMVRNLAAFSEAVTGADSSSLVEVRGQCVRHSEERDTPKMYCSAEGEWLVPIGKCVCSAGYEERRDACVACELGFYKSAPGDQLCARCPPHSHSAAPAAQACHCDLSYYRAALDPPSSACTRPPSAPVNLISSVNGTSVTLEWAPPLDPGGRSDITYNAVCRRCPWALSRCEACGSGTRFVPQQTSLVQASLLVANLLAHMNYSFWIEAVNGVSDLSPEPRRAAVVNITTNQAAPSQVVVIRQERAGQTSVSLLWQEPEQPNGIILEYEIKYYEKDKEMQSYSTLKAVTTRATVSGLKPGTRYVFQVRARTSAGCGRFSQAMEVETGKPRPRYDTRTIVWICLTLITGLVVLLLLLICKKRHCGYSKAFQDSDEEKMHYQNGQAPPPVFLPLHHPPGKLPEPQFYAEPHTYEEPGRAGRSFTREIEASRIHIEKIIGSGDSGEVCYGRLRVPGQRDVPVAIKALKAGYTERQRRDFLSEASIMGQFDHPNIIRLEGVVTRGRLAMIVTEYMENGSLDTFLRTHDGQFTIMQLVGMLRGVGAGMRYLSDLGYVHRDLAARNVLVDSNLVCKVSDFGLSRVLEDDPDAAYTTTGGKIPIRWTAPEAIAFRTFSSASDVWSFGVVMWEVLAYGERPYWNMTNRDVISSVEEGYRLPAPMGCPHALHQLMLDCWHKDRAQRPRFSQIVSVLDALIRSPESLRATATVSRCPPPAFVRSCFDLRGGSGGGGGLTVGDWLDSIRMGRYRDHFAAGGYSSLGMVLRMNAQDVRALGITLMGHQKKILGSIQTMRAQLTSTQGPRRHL
The following applies: at 1 µM.

Test [11] addresses T5, Ephrin type-A receptor 8 (Homo sapiens). The note with it: at 10 µM.
The target in test [12] is T6, Ephrin type-B receptor 1 (Homo sapiens) (UniProt P54762).
T6 sequence (whole entry): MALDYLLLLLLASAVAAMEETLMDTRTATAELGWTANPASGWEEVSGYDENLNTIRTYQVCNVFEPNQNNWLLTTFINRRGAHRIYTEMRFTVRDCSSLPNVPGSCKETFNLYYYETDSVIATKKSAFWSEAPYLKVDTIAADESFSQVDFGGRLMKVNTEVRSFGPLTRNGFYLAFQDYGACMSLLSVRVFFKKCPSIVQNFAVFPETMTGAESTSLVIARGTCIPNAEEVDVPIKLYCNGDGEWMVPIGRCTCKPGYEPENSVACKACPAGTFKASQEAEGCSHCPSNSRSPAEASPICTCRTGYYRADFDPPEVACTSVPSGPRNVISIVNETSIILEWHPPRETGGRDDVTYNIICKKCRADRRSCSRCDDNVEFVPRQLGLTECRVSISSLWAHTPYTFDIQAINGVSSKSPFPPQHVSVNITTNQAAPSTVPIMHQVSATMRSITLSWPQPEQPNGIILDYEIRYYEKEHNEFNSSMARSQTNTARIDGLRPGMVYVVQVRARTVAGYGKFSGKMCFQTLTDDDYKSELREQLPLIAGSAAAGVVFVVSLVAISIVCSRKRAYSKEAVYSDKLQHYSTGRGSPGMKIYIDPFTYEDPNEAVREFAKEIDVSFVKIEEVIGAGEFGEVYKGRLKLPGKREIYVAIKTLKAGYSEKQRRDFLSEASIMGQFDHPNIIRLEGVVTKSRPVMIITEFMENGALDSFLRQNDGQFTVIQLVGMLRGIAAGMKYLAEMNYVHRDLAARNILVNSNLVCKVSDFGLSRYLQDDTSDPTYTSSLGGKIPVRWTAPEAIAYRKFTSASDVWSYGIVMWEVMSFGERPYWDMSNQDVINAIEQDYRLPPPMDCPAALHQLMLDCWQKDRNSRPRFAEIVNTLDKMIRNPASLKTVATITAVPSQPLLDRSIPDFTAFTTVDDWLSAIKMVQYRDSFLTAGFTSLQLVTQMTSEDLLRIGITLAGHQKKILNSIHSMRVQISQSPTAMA
The following applies: at 1 µM.

In test [13] the target is Ephrin type-A receptor 2 (Homo sapiens) (UniProt P29317). The following applies: at 1 µM.
Test [14] shares this target. The following applies: at 10 µM.
Test [15] addresses Ephrin type-A receptor 5 (Homo sapiens) (UniProt P54756). The following applies: at 10 µM.
For test [16] the target is unchanged. The following applies: at 1 µM.

Chain of Ephrin type-A receptor 5 (Homo sapiens) (P54756 whole entry): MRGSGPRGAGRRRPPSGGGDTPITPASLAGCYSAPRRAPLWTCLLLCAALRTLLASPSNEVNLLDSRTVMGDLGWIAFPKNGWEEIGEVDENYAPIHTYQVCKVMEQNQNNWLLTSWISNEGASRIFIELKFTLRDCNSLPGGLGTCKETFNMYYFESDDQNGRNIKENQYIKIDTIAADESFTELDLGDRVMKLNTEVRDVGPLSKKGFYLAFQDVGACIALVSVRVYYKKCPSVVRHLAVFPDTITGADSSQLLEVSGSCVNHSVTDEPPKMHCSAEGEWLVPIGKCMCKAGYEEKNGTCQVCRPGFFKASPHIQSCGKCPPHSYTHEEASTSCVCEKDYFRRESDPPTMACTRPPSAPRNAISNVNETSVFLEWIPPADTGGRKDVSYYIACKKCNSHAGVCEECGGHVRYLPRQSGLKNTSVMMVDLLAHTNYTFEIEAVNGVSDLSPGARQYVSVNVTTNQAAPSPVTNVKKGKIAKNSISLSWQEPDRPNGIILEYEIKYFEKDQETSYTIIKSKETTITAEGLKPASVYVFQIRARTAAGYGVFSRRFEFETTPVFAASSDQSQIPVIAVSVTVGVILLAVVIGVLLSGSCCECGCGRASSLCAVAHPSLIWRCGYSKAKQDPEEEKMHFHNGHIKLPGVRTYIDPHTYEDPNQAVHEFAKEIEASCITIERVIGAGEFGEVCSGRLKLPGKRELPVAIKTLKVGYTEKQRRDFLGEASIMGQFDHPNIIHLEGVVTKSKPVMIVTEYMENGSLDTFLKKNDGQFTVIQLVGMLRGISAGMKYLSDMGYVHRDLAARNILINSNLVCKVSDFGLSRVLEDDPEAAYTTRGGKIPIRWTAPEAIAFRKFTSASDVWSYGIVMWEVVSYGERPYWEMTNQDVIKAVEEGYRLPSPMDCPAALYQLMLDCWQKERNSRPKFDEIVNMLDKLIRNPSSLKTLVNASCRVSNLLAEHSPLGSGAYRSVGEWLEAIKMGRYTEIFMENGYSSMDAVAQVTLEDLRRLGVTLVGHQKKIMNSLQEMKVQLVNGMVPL
Chain of Ephrin type-A receptor 7 (Homo sapiens) (Q15375 28-998 limits assumed): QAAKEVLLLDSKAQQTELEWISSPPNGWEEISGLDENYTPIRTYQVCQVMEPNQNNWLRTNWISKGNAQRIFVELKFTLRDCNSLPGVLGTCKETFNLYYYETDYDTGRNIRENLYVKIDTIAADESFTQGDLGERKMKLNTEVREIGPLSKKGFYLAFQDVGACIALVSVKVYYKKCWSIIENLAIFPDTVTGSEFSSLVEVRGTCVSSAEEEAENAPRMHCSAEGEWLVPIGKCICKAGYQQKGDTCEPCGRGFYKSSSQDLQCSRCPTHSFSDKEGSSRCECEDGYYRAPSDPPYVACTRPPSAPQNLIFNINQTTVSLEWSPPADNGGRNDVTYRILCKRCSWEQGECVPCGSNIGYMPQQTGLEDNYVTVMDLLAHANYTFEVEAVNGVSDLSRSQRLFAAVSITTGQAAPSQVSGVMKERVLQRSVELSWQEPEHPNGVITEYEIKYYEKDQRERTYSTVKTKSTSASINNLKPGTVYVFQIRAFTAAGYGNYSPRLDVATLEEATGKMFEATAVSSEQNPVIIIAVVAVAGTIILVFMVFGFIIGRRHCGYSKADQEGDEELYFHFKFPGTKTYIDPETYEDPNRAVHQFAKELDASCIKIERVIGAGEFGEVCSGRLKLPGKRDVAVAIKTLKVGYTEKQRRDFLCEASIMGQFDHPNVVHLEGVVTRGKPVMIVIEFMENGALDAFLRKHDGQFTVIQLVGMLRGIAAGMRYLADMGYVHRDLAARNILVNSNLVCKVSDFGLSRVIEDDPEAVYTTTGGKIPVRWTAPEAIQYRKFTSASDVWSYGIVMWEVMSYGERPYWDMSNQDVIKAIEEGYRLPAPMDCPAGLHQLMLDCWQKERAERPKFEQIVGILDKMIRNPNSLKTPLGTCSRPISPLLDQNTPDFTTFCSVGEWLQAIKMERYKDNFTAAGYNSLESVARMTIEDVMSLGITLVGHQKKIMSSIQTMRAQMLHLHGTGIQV
Chain of Ephrin type-A receptor 2 (Homo sapiens) (P29317 whole entry): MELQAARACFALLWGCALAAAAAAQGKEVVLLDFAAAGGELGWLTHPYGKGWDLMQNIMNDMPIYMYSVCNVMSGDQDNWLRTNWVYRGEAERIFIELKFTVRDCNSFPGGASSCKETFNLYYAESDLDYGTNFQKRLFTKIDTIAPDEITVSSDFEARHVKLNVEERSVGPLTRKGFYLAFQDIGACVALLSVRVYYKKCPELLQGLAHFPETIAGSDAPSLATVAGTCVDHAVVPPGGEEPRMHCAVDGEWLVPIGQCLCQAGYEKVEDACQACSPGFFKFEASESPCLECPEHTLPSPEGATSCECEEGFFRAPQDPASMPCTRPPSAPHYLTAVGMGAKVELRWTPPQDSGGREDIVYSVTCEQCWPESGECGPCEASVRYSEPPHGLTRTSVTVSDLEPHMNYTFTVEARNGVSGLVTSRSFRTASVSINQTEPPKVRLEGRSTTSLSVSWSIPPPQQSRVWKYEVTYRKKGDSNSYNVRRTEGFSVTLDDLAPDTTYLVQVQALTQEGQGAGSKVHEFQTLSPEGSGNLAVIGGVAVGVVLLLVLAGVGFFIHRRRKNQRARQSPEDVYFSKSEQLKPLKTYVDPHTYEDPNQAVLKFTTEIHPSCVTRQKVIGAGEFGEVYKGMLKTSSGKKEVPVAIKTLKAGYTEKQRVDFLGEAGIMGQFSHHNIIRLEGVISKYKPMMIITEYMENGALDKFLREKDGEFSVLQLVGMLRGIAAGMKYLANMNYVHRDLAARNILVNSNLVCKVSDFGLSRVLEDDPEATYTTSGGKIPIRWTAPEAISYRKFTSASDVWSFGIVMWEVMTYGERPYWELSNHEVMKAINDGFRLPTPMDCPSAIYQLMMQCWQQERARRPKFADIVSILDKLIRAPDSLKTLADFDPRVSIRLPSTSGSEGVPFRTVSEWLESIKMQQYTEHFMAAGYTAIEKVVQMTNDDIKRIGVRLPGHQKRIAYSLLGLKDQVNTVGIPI

As for `O=C1Cc2c([nH]c3ccc(Br)cc23)-c2ccccc2N1`, the residual activity in [1] worked out at 39%; in [2], 92%; in test [3], 45%; in test [4], 91%; in test [5], 78%; in [6], 83%. Besides, the residual activity was 58% in test [7]; 98% in [8]; 72% in [9]; 95% in test [10]; 82% in test [11]; 98% in [12].

As to `O=c1cc(N2CCNCC2)oc2c(-c3ccccc3)cccc12`, the residual activity in [1] was determined as 66%; in [2], 87%; in test [3] it was 94%; in test [4], 91%; in test [5], 100%; in test [13], 99%. The residual activity was determined as 97% in test [14]; 91% in test [6]; 77% in [7]; 103% in test [15]; 98% in [8]; 88% in test [9]. The results for the residual activity in test [10], in test [11] and in test [12] were 102%, 100% and 100%, respectively.

For `CCCCc1c(-c2ccc(O)cc2)[nH]c2nccnc12`, the residual activity in [1] is 44%; in test [2], 85%; in test [3] it was 34%; in test [4], 29%; in test [5] it was 47%; in [13], 82%. The residual activity in [14] worked out at 60%; in test [6], 72%; in test [7], 30%; in [16], 95%; in test [15], 66%; in [8] it was 83%. The residual activity came out at 39% in [9], 90% in test [10], 58% in test [11] and 64% in test [12].
